A selection: hits, their analogues and other compounds. The true share with any hit is near 2.4%.
SENP8 block-1 = SENP8 protease inhibitors, primary screen, biochemical, luminescence. AID 2540, 2010. inhibition, % at 10 µM. 330,000 tested, 1.2% active. purified SENP8, Z-RLRGG-aminoluciferin cleavage; in the data active = inhibition above about 50%
Target sequence (Q96LD8 whole entry, looked up): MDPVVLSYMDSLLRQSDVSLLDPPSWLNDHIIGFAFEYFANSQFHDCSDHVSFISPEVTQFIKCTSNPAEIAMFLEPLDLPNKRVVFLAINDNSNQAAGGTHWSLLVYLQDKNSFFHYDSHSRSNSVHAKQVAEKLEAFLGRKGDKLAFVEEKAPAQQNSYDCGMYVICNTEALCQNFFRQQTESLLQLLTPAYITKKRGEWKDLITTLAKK
SENP7 inh = SENP7 protease inhibitors, primary screen, biochemical, luminescence, uHTS. recombinant SENP7, Z-RLRGG-aminoluciferin luminescence, 40 min. AID 434973, 2010. Sentrin-specific protease 7 (Homo sapiens), Q9BQF6. 330,000 tested, 1.5% active. inhibition, % at 5 µM;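 active = inhibition above about 50% at the single test dose, limit read from the data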
Target sequence (Q9BQF6 706-1050 limits assumed): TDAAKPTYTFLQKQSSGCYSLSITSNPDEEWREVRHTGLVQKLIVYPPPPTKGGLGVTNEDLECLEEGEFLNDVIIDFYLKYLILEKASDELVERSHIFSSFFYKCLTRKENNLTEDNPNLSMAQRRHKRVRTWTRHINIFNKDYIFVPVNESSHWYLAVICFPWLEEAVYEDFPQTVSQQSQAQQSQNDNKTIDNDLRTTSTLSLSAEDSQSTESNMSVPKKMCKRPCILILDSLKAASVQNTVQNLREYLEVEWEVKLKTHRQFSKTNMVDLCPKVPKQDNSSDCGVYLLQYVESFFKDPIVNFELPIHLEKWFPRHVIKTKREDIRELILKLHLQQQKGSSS
SENP8 block-2 = human SENP8 protease inhibitors, primary screen, biochemical, fluorescence, Nedd8 protein substrate, uHTS; 360,000 tested, 0.64% active; inhibition, % at 20 µM; recombinant SENP8; Sentrin-specific protease 8 (Homo sapiens), Q96LD8; in the data active = inhibition mostly above about 40%, no sharp cut-off; inactive = mostly below about 27%
SENP6 block = SENP6 protease inhibitors, primary screen, biochemical, luminescence, uHTS; Sentrin-specific protease 6 (Homo sapiens), Q9GZR1; Recombinant SENP6 catalytic domain, aminoluciferin luminescence; inhibition, % at 10 µM; 330,000 tested, 1.8% active;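 active = inhibition above about 50% at the single tested dose, limit read from the data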
Platelet DG rel = inhibitors of platelet dense granule secretion, primary screen, cell-based, MLPCN, human platelets; human platelet-rich plasma, SFLLRN dense granule ATP release, luminescence; AID 1663, 2009; 300,000 tested, 0.22% active; inhibition, %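 (compounds screened at 7.5 µM in platelet-rich plasma)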;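 active = mean replicate score, as percent of positive control, at or above 50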
SENP8 inh conf = human SENP8 protease inhibitors, confirmation, biochemical, Nedd8 protein substrate, single concentration | shares compounds with SENP8 block-2 | 1,400 tested, 15% active | purified SENP8, Nedd8-AMC/pro-Nedd8 cleavage fluorescence, 30 min | inhibition, % at 25 µM; in the data active = inhibition mostly above about 39%, no sharp cut-off; inactive = mostly below about 34%
Large screens that a line does not name were inactive (follow-up assays come after a bar, where shown); ! = not active in a repeat.

Cc1nc2c(C(=O)Nc3ccc(N4CCCC(O)C4)cc3)snc2c(=O)[nH]1 (centres undefined)	SENP8 block-2 57 | SENP8 inh conf inactive
Cc1onc(-c2ccccc2Cl)c1-c1nc(-c2ccncc2)no1	none
Cc1cccc(C(=O)O/N=C(\N)c2ccc(Cl)cc2)c1	none
COc1ccc(NC(=O)CSCC(=O)N(C)CCOc2ccc(Cl)cc2)cc1	none (no result: Platelet DG rel)
CCOc1ccc(Nc2cc3n(c(=O)n2)CCc2cc(OC)c(OC)cc2-3)cc1	none
C=CCNC(=S)NN=C1CCC(c2ccccc2)CC1 (centres undefined)	SENP8 block-2 45 | SENP8 inh conf inactive
CCN(CC)c1nc(C(F)(F)F)nc2c1nnn2Cc1ccccc1	none
CCn1c(C)nc2cc(C(=O)NNS(=O)(=O)c3ccccc3F)ccc21	SENP8 block-2 42.4 | SENP8 inh conf inactive
COC(=O)[C@@]12CCCCN1[C@H](c1ccc(-c3cccc(Cl)c3)cc1)[C@@H]1C(=O)N(C)C(=O)[C@@H]12	none (no result: Platelet DG rel)
Cc1ccc(C(=O)N/N=C/c2ccc([N+](=O)[O-])s2)cc1	SENP8 block-2 44 | SENP8 inh conf inactive
Cc1cc(O)c(C(C)C)cc1N=Cc1ccccc1O	SENP8 block-2 82 | SENP8 inh conf inactive
CCC(C)C(NC(N)=O)C(=O)Nc1ccc(OCc2ccccc2)cc1 (centres undefined)	SENP8 block-2 49 | SENP8 inh conf inactive
O=C(NC(=S)Nc1ccc2c(c1)OCO2)c1ccccc1	none
Cn1c(N)c(C(=O)COC(=O)COc2ccc3ccccc3c2)c(=O)n(C)c1=O	none
COc1ccc2cc3[n+](cc2c1OC)CCc1cc2c(cc1-3)OCO2	SENP8 block-2 53.3! | SENP8 inh conf inactive
CCOC(=O)CN1CCS(=O)(=O)CC1	none
Cc1ccc(C(=O)NNC(=O)COC(=O)COc2ccccc2C#N)cc1	none (no result: Platelet DG rel)
Oc1ccc(/C=N/Nc2cc(N3CCOCC3)nc(N3CCOCC3)n2)cc1O	none
CN(C)c1ccc(C=c2c3ccccc3n3c2c2ccccc2[n+]3C)cc1	none (no result: SENP8 block-1, SENP7 inh, SENP6 block, Platelet DG rel)
O=[N+]([O-])c1ccc(C=NN2CCOCC2)s1	SENP8 block-2 48 (no result: SENP8 block-1, SENP7 inh, SENP6 block, Platelet DG rel) | SENP8 inh conf 50
N/C(=N\N=C\c1ccc(Br)o1)c1nonc1N	none
CCOc1ccc(N/C=C/C(=O)c2ccc(C)cc2)c([N+](=O)[O-])c1	SENP8 block-2 43 | SENP8 inh conf inactive
COc1cccc(NC(=O)N2CCCCCC2)c1	none
COc1ccccc1OCCCn1c(=O)oc2ccc(C)cc21	SENP8 block-2 41 | SENP8 inh conf inactive
Cc1ccccc1C1=C/C(=C(\SS/C(C(=O)c2ccc(OCC(=O)O)c(Cl)c2Cl)=C2\C=C(c3ccccc3C)SS2)C(=O)c2ccc(OCC(=O)O)c(Cl)c2Cl)SS1	SENP8 block-2 41 (no result: SENP8 block-1, SENP7 inh, SENP6 block, Platelet DG rel) | SENP8 inh conf 56
O=C(O)c1ccccc1/C=N/NC(=S)NC1CCCCC1	SENP8 block-2 46.4 | SENP8 inh conf inactive
Cc1cc(NC(=O)CSc2ncc(C(=O)O)n2-c2ccc(F)cc2)no1	none (no result: Platelet DG rel)
O=C(O)c1ccc(N/C(=N\S(=O)(=O)c2ccc(Cl)cc2)c2ccccc2)cc1	none
CN(C)c1ccc(NC(=O)C2C3C=CC(C3)C2C(=O)O)cc1 (centres undefined)	SENP8 block-2 51.1 | SENP8 inh conf inactive
Cc1nc2ccccc2n1CC(O)COCC1CC=CCC1 (centres undefined)	SENP8 block-2 43 | SENP8 inh conf inactive
Cc1ccc(C)c(NC(=S)/C(=C(\[O-])c2ccc(Cl)s2)[n+]2ccccc2)c1	SENP8 block-2 69.2 | SENP8 inh conf inactive
COC(=O)C1=C(C)NC(C)=C(C(=O)OC)C1c1ccc(-c2cccc([N+](=O)[O-])c2)o1	SENP8 block-2 47 | SENP8 inh conf inactive
COCC1=C(C(=O)OC)C(c2cccs2)n2ncnc2N1 (centres undefined)	none
COc1ccc(NC(=O)c2cc(-c3cc(Cl)ccc3OC)n[nH]2)c(C)c1	none (no result: SENP8 block-1, SENP7 inh, SENP6 block, Platelet DG rel)
CC(=O)/C(=N/Nc1ccccc1[N+](=O)[O-])N1CCCc2ccccc21	SENP8 block-2 41 | SENP8 inh conf inactive
CC(=O)N[C@@H](Cc1c[nH]c2ccccc12)C(=O)OCC(=O)Nc1ccc2c(c1)OCO2	none (no result: SENP8 block-1, SENP7 inh, SENP6 block, Platelet DG rel)
CC(=O)Nc1ccc(S(=O)(=O)N[C@@H](C)C(=O)OCc2cc([N+](=O)[O-])cc3c2OCOC3)cc1	SENP8 block-2 45.2 | SENP8 inh conf inactive
CC(C)NC(=O)c1ccc(CN2CCc3ccccc3C2)cc1	SENP8 block-2 44.0 | SENP8 inh conf inactive
COC(=O)C1=CO[C@@H](O[C@@H]2OC(CO)[C@@H](O)[C@@H](O)[C@@H]2O)C2C1CC[C@]2(C)O (some centres undefined)	none
Cn1cnc2nc[nH]c2c1=O	SENP8 block-2 58.4 (no result: SENP8 block-1, SENP7 inh, SENP6 block, Platelet DG rel) | SENP8 inh conf inactive
CCOc1cc(/C=C2\N=C(SC)SC2=O)cc([N+](=O)[O-])c1OC(C)=O	SENP8 block-2 45 | SENP8 inh conf inactive
COc1ccc(NC(=O)Nc2nnc(-c3cccs3)s2)cc1	none
CC(=O)/C(=N/Nc1ccc([N+](=O)[O-])cc1)N1CCCc2ccccc21	SENP8 block-2 47 | SENP8 inh conf inactive
c1ccc2[nH]c(-c3cscn3)nc2c1	none (no result: SENP8 block-1, SENP7 inh, SENP6 block)
O=C1CC(c2ccco2)CC(O)=C1C=NCC1CCNCC1 (centres undefined)	SENP8 block-2 65.3 | SENP8 inh conf inactive
N#C/C(=C\C1=C(N2CCOCC2)C(=C/c2cccc([N+](=O)[O-])c2)/CC1)C(=O)Nc1ccccc1F	SENP8 block-2 48 (no result: SENP8 block-1, SENP7 inh, SENP6 block, Platelet DG rel) | SENP8 inh conf inactive
Cc1csc(NC(=O)CSCC(=O)O)c1-c1nc2ccccc2s1	none
Nn1cnnc1N/N=C/c1ccc(Cl)c([N+](=O)[O-])c1	SENP8 block-2 65.6 | SENP8 inh conf 63.8
CC1=NN(Cc2ccccc2)C(=O)C1	SENP8 block-2 43 | SENP8 inh conf inactive
CC1=NN(c2ccccc2C)C(=O)C1	SENP8 block-2 51 (no result: SENP8 block-1, SENP7 inh, SENP6 block, Platelet DG rel) | SENP8 inh conf inactive
Cc1ccc(CN2CC(N3CC=CC3)CS2(=O)=O)cc1 (centres undefined)	SENP8 block-2 48.1 (no result: SENP8 block-1, SENP7 inh, SENP6 block, Platelet DG rel) | SENP8 inh conf inactive
COC(=O)c1c(C(=O)OC)c2cccc3cc(-c4ccccc4)c4ccc1c4n32	SENP8 block-2 74.1 | SENP8 inh conf inactive
CCNc1nc(NC(C)(C)C)nc(N2CCCC2)n1	none
CC(C)=CCc1cc([C@@H]2COc3c(ccc4c3C=CC(C)(C)O4)C2)c(O)cc1O	SENP8 block-2 48.0 | SENP8 inh conf inactive
Cc1ccc(NC(=O)CN2C(=O)S/C(=C/c3ccc(-c4cccc(C(=O)O)c4)o3)C2=O)cc1	none (no result: SENP8 block-1, SENP7 inh, SENP6 block, Platelet DG rel)
O=C(Nc1sc2c(c1C(=O)O)CCCCC2)c1cccnc1	none
Cc1cc(C)c2nc(NNC(=O)c3ccc(S(=O)(=O)N4CCc5ccccc5C4)cc3)sc2c1	none
CCNc1ccc([N+](=O)[O-])cc1	none

Bioassay records deposited in PubChem by several laboratories.
